Source: ChEMBL document CHEMBL1961873, “Compounds: GSK PKIS; Assays: Nanosyn kinase panel” (2012)

Biological target: Serine/threonine-protein kinase pim-2 (Homo sapiens) (UniProt Q9P1W9)
Settings: at 0.1 µM

Chain of Serine/threonine-protein kinase pim-2 (Homo sapiens) (Q9P1W9 whole entry, looked up): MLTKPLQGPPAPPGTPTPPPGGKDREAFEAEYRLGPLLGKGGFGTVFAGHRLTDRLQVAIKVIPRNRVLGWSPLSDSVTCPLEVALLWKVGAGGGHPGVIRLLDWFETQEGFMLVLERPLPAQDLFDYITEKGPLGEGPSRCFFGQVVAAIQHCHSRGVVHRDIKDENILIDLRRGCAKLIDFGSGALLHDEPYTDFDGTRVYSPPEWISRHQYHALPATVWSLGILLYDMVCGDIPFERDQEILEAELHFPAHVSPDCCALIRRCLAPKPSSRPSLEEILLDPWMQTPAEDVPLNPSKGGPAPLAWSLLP

| SMILES | inhibition |
| --- | --- |
| COc1cc(C=NNc2ncnc3c2cnn3Cc2ccccc2)ccc1O | 0.65% |
| CCn1c(-c2nonc2N)nc2c(C#CCN)ncc(OCCCN)c21 | 3.26% |
| CCn1c(-c2nonc2N)nc2c(C#CC(C)(C)O)nc(O[C@@H](CN)c3ccccc3)cc21 | 2.45% |
| NS(=O)(=O)c1ccc(N/C=C2\C(=O)Nc3ccc4ncsc4c32)cc1 | 0.27% |
| NC(=O)c1sc(-n2cnc3cc(C(F)(F)F)ccc32)cc1OCc1ccccc1Br | -0.35% |
| Cc1cc(-c2ccco2)cc(C)c1/C=C/c1cncc(-c2nn[nH]n2)c1 | 0.57% |
| Nc1nonc1-c1nc2cnccc2n1C1CCCCC1 | 5.24% |
| COc1cccc(-n2ncc3c(N/N=C/c4ccncc4)ncnc32)c1 | 0.77% |
| COc1cc2c(cc1Nc1nc(Nc3ccsc3C(N)=O)c3cc[nH]c3n1)N(C(=O)CN(C)C)CCC2 | 0.47% |
| CCn1c(-c2nonc2N)nc2c(C#CC(C)(C)O)ncc(OC[C@@H]3CCCN3)c21 | 1.1% |
| CCn1c(-c2nonc2N)nc2c(C#CC(C)(C)O)ncc(OCC3CCNCC3)c21 | -3.05% |
| COc1cccc(COc2cc(-n3cnc4ccccc43)sc2C(N)=O)c1 | 0.51% |
| Fc1ccc(-c2ncn(C3CCNCC3)c2-c2ccnc(Oc3ccccc3)n2)cc1 | -3.22% |
| NS(=O)(=O)c1ccc(-c2ccc3c(NC(=O)C4CC4)n[nH]c3c2)cc1 | -0.15% |

Biological target: Serine/threonine-protein kinase pim-2 (Homo sapiens) (UniProt Q9P1W9)
Settings: at 1 µM

| SMILES | inhibition |
| --- | --- |
| COc1cc(C=NNc2ncnc3c2cnn3Cc2ccccc2)ccc1O | 4.62% |
| CCn1c(-c2nonc2N)nc2c(C#CCN)ncc(OCCCN)c21 | 5.54% |
| CCn1c(-c2nonc2N)nc2c(C#CC(C)(C)O)nc(O[C@@H](CN)c3ccccc3)cc21 | 20.6% |
| NS(=O)(=O)c1ccc(N/C=C2\C(=O)Nc3ccc4ncsc4c32)cc1 | 1.21% |
| NC(=O)c1sc(-n2cnc3cc(C(F)(F)F)ccc32)cc1OCc1ccccc1Br | 1.16% |
| Cc1cc(-c2ccco2)cc(C)c1/C=C/c1cncc(-c2nn[nH]n2)c1 | 1.49% |
| Nc1nonc1-c1nc2cnccc2n1C1CCCCC1 | 37.5% |
| COc1cccc(-n2ncc3c(N/N=C/c4ccncc4)ncnc32)c1 | 1.69% |
| COc1cc2c(cc1Nc1nc(Nc3ccsc3C(N)=O)c3cc[nH]c3n1)N(C(=O)CN(C)C)CCC2 | 3.29% |
| CCn1c(-c2nonc2N)nc2c(C#CC(C)(C)O)ncc(OC[C@@H]3CCCN3)c21 | 7.09% |
| CCn1c(-c2nonc2N)nc2c(C#CC(C)(C)O)ncc(OCC3CCNCC3)c21 | 3.34% |
| COc1cccc(COc2cc(-n3cnc4ccccc43)sc2C(N)=O)c1 | 1.31% |
| Fc1ccc(-c2ncn(C3CCNCC3)c2-c2ccnc(Oc3ccccc3)n2)cc1 | -3.69% |
| NS(=O)(=O)c1ccc(-c2ccc3c(NC(=O)C4CC4)n[nH]c3c2)cc1 | 0.28% |
